We go through 70 compounds from ChEMBL document CHEMBL4513216, “Probing the Open Global Health Chemical Diversity Library for Multistage-Active Starting Points for Next-Generation Antimalarials” (ACS Infect Dis, 2020).

The whole screen tested about 69,000 compounds, of which about 8,600 (12%) showed an effect of 50% or more. The sample as a whole holds a higher share of strong results than the screen did.

The test system of the assay is Plasmodium berghei. As to the kind of experiment: Screen against P. berghei liver stage (PbLuc), transformed with Luciferase, at 10uM. The following applies: tested at 10 uM. The format is functional, HepG2.
As to `CC(C)CNC(=O)[C@H]1C[C@H]2CN(C(=O)NCCc3ccccc3)C[C@@H]1O2`, the INHIBITION worked out at 20.5%.

For `O=C1NCc2ccccc2CC12CCCN(CCCc1ccccc1)C2` (stereo not given), the INHIBITION is 27.5%.

As to `CN(Cc1ccc2c(c1)OCO2)C(=O)c1ccc(=O)n(C)c1`, the INHIBITION is listed as 42.7%. `Cc1ccnc(N2CCCC(c3nccn3C(C)C)C2)n1` (stereo not given): the INHIBITION was 15.8%. To `O=C(NCCn1nc(C2CCNC2)c2cccnc21)C1CCC1` (stereo not given) belongs 13.5%. In the case of `CN1CCN(c2cnn(CCn3cccn3)c(=O)c2)CC1` it was 57.3%; in that of `Cc1ccsc1C(O)CNC(=O)Cc1ccc(S(=O)(=O)C(C)C)cc1` (stereo not given), 25.3%. In the case of `Nc1nc2c(c(NCc3ccc(C(=O)N4CCCC4)cc3)n1)CCCC2`, the INHIBITION was determined as 63.8%. To `CN(C)C(=O)N1CCN(CCCc2ccccc2)[C@H]2CS(=O)(=O)C[C@H]21` belongs -11.5%; to `Cc1cc(NC(=O)CCN2CCCC2Cn2cncn2)no1` (stereo not given), 56.3%. Consider `CCOc1ccccc1CC(=O)N1C[C@@H](C(=O)O)[C@H](c2ccncc2)C1`, for which the INHIBITION came to -5.32%.

Take `CCOc1ncccc1C(=O)N1CCCC1c1c(C)nn(C)c1Cl` (stereo not given): the INHIBITION was determined as -19.9%. As for `Clc1snnc1CN1CCN(c2nccs2)CC1`, the INHIBITION came to 57.3%. To `O=C(c1cnc2ccccc2c1)N1CCCC(O)(CN2CCCC2)C1` (stereo not given) belongs 16.2%.

Regarding `Cc1ccc(CN(CCCn2ccnc2)Cc2ccccc2O)s1`, the INHIBITION came out at 54.4%. For `Cc1cccc(NCc2nn(C)c(=O)[nH]2)c1`, the INHIBITION turned out to be 59.8%. To `CCc1nc(CN2CCCC(Cn3nc(C)nc3C)C2)no1` (stereo not given) belongs 33.3%; to `Cc1ccc(NC(=O)C2CSCN2C(=O)c2cnccn2)cc1C` (stereo not given), 23.25%. To `COc1cccc2c1ccn2CCNC(C)=O` belongs 21%. As to `Cc1cnc(CCNC(=O)C2CCN(S(=O)(=O)c3ccc(F)cc3)C2)s1` (stereo not given), the INHIBITION is given as -21.8%.

As for `NC(=O)C1(CCCc2ccccn2)CCCN(Cc2ccncc2)C1` (stereo not given), the INHIBITION came to 54.5%. For the compound `Nc1ncc(-c2ccc(F)cc2)c(C2CCCNC2)n1` (stereo not given), the INHIBITION worked out at 28.3%. To `CC(C)(C)c1cc(CNC(=O)c2cc(COc3ccccc3)[nH]n2)[nH]n1` belongs -47%. To `COc1cccc(C(O)CN2CCN(C(=O)c3ccsc3)CC2)c1` (stereo not given) belongs 53.6%; to `CS(=O)(=O)N1CCc2c(cccc2NC(=O)CC(F)(F)F)C1`, 0.79%; to `Cc1ccc(Br)cc1C(=O)Nc1cc(C(N)=O)n(C)c1`, -20.2%. To `Cc1cc(C)n(C2CCCN(C(=O)c3csc(C4CC4)n3)C2)n1` (stereo not given) belongs 34.7%; to `CCS(=O)(=O)N[C@@H]1CN(Cc2cc(C)on2)C[C@@H]2CCCO[C@@H]21`, 21%; to `Fc1ccc(CN2CCO[C@H]3[C@H](OCCN4CCCC4)CC[C@@H]32)cc1`, 15.1%. `COc1ccc(CNCC2CN(C3CC3)CCO2)cc1OC` (stereo not given): the INHIBITION turned out to be -13.6%.

In the case of `O=C([C@H]1CCCO1)N1CCC2(CC1)CNCc1ccccc12`, the INHIBITION is on record as 17.2%.

On to `NC(=O)c1nnn(-c2ccc(Cl)cc2)n1`, for which the INHIBITION is -27.1%. Consider `Cn1nc(C(=O)NCc2cccs2)c2c1CCS(=O)(=O)C2`, for which the INHIBITION is listed as 23.4%. To `O=C1c2cccnc2OC(CN2CCOCC2)CN1C1CCC1` (stereo not given) belongs -10.3%. In the case of `CCn1ncc(Nc2[nH]cnc3nncc2-3)c1C` it was 31.2%; in that of `Cc1noc(C)c1CC(=O)N1CCC(c2ccn3nccc3n2)CC1`, -27.8%.

For `Oc1nc(N2CCCC2)nc2c1CCN(Cc1ccsc1)CC2`, the INHIBITION is reported as 61.7%. In the case of `c1ccc(CN2CCN3C[C@H](Oc4cccnc4)C[C@H]3C2)nc1` it was 41.2%. In the case of `Cc1nnc(NC(=O)CN2CCCC2c2noc(C(C)C)n2)s1` (stereo not given) it was -36.1%; in that of `Cc1ccc(CNc2cc(N3CCCC3CO)ncn2)s1` (stereo not given), -23.9%. To `CCOCC(=O)N1Cc2[nH]nc(COCC3CC3)c2C1` belongs 2.4%; to `N[C@@H]1c2ccccc2C2(CCN(c3ncccc3C(F)(F)F)CC2)[C@H]1O`, 86.6%; to `Nc1nc(CN2CCN(c3nccs3)CC2)cs1`, 22.3%. With `O=C1NC2(CCN(Cc3nccs3)CC2)CC1c1ccncc1` (stereo not given), the INHIBITION was determined as 48.9%. To `Cn1ccnc1N1CCN(C(=O)Cc2ccc(F)cc2)CC1` belongs 0%.

Consider `COc1ccc(-c2nnsc2C(=O)N2CCN(C(C)=O)CC2)cc1`, for which the INHIBITION is listed as 2.49%. Regarding `CC(C)c1nccn1C(C)C(=O)N1CCN(c2ccccc2Cl)CC1` (stereo not given), the INHIBITION is listed as 64.6%. In the case of `Cc1cccc(-c2noc(CN3CCn4c(nnc4C4CC4)C3)n2)c1` it was -14.8%; in that of `CO[C@@H]1CCN(Cc2ccc(C)o2)[C@H]1Cc1ccccc1`, 3.88%. To `CCOCCC1(CNC(=O)c2ccncc2Cl)CCC1` belongs 20.4%; to `Cc1nc(N2CCC(O)(c3ccccc3)CC2)c2c(C)nn(C)c2n1`, 28.4%. To `COc1cccc2c1ccn2CCC(=O)N1CCC(C(=O)O)CC1` belongs 25.1%; to `CCn1nc(C)c2c1cnn2CC(=O)Nc1ccc(OC)cc1C`, 45.4%; to `O=C(Nc1ncn(Cc2cccc(Br)c2)n1)C1CCC1`, 37.2%. With `Cc1nc(NCCCn2cccn2)c2c(n1)c(C)nn2C`, the INHIBITION was found to be 57.3%. To `CC(C)N(CCNC(=O)c1n[nH]c2ccccc12)C(C)C` belongs 24.8%; to `CCNc1ncc(C(=O)NCc2ccc3nsnc3c2)cn1`, 31.9%. To `CCn1ncc2c1CN(CCc1cccc(Cl)c1)CC2COC` (stereo not given) belongs 59.3%; to `COCCNC(=O)Cn1cc(OCc2ccccc2F)c(=O)cc1CO`, 10.5%; to `c1cncc(OCC2CC3(CCN(CC4CC4)CC3)CO2)c1` (stereo not given), 13.7%.

Turning to `O=C(NCCCO)c1cc(-c2ccc3c(c2)CCO3)n[nH]1`, the INHIBITION was found to be -49.2%. For the compound `CC(C)N(Cc1ccccc1)Cc1csc(-c2ncccn2)n1`, the INHIBITION is listed as -50.2%. With `Cc1nccn1CCCN1CCC2(CCC(=O)N(CC3CC3)C2)CC1`, the INHIBITION is listed as 34.5%. To `CC(C)c1ccc(S(=O)(=O)N2CCCC3(CCCN3S(C)(=O)=O)C2)cc1` (stereo not given) belongs -3.33%. In the case of `CCN1CCCC1CN(Cc1ccoc1)CC1CCN(CCOC)CC1` (stereo not given) it was 53.7%. To `CC(C)(C)C(=O)NS(=O)(=O)c1ccc(C#N)cc1C(F)(F)F` belongs 39.2%.

As for `CC(C)n1ccc(C(=O)OCC2CC(=O)N(Cc3ccccc3)C2)n1` (stereo not given), the INHIBITION is on record as 1.74%. As to `COCCC1(C(=O)O)CCCN(C(=O)c2cnc3c(c2)CCCC3)C1` (stereo not given), the INHIBITION is given as 47.1%. As to `Cc1cc(NC(=O)NCc2nccn2C)ccc1OC(C)C`, the INHIBITION is given as 37.1%.

With `CC(=O)N1CCCC2(CCN(c3nncs3)C2)C1` (stereo not given), the INHIBITION came out at 7.7%.
